Data reported in PubChem BioAssay (NCATS).
Results filed as inconclusive are left out. A call without a number means that no potency is given here. The source made the active and inactive calls. The call rests on the fitted dose curve; in most records, active means well fitted inhibition curve with a large enough effect in the repeat runs; inconclusive means weak or mixed curves; inactive means flat fitted curve, though single readings scatter. Where a SMILES comes first, the peptide text is derived from it. The star is where a group is joined. Hexanoyl = CCCCCC(=O)*

Biological target: Cytochrome P450 2D6 (Homo sapiens) (UniProt P10635)
Sequence (P10635 whole entry, looked up): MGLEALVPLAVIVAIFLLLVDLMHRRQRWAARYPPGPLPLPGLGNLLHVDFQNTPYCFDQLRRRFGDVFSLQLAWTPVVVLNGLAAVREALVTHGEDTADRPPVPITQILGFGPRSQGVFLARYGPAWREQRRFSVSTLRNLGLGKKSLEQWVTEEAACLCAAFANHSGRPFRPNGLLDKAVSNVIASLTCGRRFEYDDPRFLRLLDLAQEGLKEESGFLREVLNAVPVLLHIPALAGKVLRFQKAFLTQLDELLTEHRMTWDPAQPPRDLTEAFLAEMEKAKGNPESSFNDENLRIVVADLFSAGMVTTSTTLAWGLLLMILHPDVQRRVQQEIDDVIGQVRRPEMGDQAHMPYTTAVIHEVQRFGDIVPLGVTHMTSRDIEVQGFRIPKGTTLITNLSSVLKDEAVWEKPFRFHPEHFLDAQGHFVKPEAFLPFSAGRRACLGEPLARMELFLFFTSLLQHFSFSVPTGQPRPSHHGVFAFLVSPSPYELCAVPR
Assay: Cytochrome P450 family 2 subfamily D member 6 (CYP2D6) small molecule antagonists: luciferase biochemical (cell-free) qHTS assay (AID 1645840); further: nearly all actives have a fitted effect of over 55% in size
Conditions: P450-Glo CYP2D6 enzyme, luciferin luminescence, 1 h; series mostly up to 57.4 µM
Method in brief: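 P450-Glo luminescent screen: recombinant CYP2D6 enzyme–proluciferin substrate mix preincubated with compound 10 min at room temperature, then NADPH regeneration added for 1 h at room temperature. Detection reagent added for 20 min; luciferin light read as relative luminescence units.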
Potency means the concentration at half of the fitted maximal effect.

Row | Structure (SMILES) | Potency
1 | O=C(O)Cn1nnc(-c2ccc(CN(CCCCOc3ccc(CN4CCCC4)cc3)CCc3ccccc3)cc2)n1 | 12 µM (active)
2 | c1ccc2c(Nc3nnc(-c4ccncc4)s3)cccc2c1 | inactive
3 | CCCCCC(=O)N1CCC[C@H]1C(=O)N[C@@H](Cc1ccc(O)cc1)C(=O)OC (Hexanoyl-Pro-Tyr-OMe) | inactive
4 | CC(C)c1c(NC(=O)Nc2ccc(Cl)cc2)c(=O)n(-c2ccccc2)n1C | 12 µM (active)
5 | COc1cc(Nc2nc3c(s2)CCCC3c2ccccc2)ccc1-n1cnc(C)c1 (stereo not given) | 0.275 µM (active)
6 | FC(F)(F)Oc1ccc(-c2ccc3nnc(C(F)(F)F)n3c2)cc1 | inactive
7 | O=C(Nc1ccc(N2CCC(C(=O)N3CCOCC3)CC2)cc1)c1cnc(Oc2ccccc2)nc1 | inactive
8 | COc1ccc(NC(=O)c2ccc(-c3ccc(C(N)=O)cc3C)cc2)cc1N1CCN(C)CC1 | inactive
9 | CC(CNS(=O)(=O)C(C)C)c1ccc(-c2ccc(C#N)cc2)cc1 (stereo not given) | inactive
10 | Cc1cc(OCCN2CCOCC2)nn1-c1ccc2ccccc2c1 | 5.35 µM (active)
11 | COc1cnc(-n2cnc(C)n2)c2[nH]cc(C(=O)C(=O)N3CCN(C(=O)c4ccccc4)CC3)c12 | inactive
12 | COc1ccc(N2CCN(CCCNC(=O)Cn3c(=O)c4cccn4c4c(C)ccnc43)CC2)cc1 | inactive
13 | CCCN(CCN1CCN(c2ccccc2OC)CC1)C1CCc2ncsc2C1 (stereo not given) | 1.9 µM (active)
14 | Cc1occc1C(=O)n1ccnc1 | inactive
15 | Cc1[nH]c2ccccc2c1CC(=O)N[C@@H](Cc1ccccc1)C(=O)N(C)c1ccccc1 | 16.9 µM (active)
